Measured values: the supplement of paper PMC6522484
Values joined by “and” are separate entries in the source; they are usually repeats but may differ in a detail not shown here. Equal entries are not always repeated. ± gives the standard deviation of the averaged measurements.

The molecules below were run on DLD1 (assay: cell viability (CellTiter-Glo) relative to plate median (fraction of plate median); higher = more viable cells). Details: 5 µM; treatment time 24 h; reporter: 7TFP.
Procedure, shortened: (§1)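 For this screen, colorectal cancer cell lines carrying stable lentiviral TCF/Wnt firefly luciferase reporters, either 7TFP or TCF4/Wnt, were seeded into 384-well plates. A day's wait of 24 h preceded addition of library compounds at a final 5 µM, which stayed on the cells for 24 h. Firefly luciferase or CellTiterGlo luminescence, read on parallel plates, was normalised to the plate median per well, and the reported value is the mean of two independent replicates.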

SMILES | cell viability
O=c1[nH]cnc2nc[nH]c12 | 0.987 ± 0.061
O=C(Nc1ccccc1)Nc1ccccc1 | 1.02 ± 0.13
COc1ccc2c(c1)c(CC(=O)O)c(C)n2C(=O)c1ccc(Cl)cc1 | 1.01 ± 0.016
CC(=O)O[C@@H]1CC2C(C)(C)C(=O)C3OC3[C@]2(C)C2CC[C@@]3(C)[C@H](c4ccoc4)OC(=O)C4OC43[C@@]21C (stereo partly drawn) | 1.06 ± 0.014
CC(=O)Oc1c(-c2ccccc2)oc2c(CC=C(C)C)c3c(c(OC(C)=O)c2c1=O)C=CC(C)(C)O3 | 1.05 ± 0.057
CCCC(=O)O[C@]1(C(=O)CO)CC[C@H]2[C@@H]3CCC4=CC(=O)CC[C@]4(C)[C@H]3[C@@H](O)C[C@@]21C | 0.965 ± 0.03
NC(=O)c1cccnc1 | 1.02 ± 0.021
CCOC(N)=O | 1.01 ± 0.021
CCCc1ncc(C[n+]2ccccc2C)c(N)n1 | 0.995 ± 0.05
COc1c(O)cc(O)cc1O | 1.01 ± 0.04
COc1ccc2ccc(=O)oc2c1CC=C(C)C | 1.04 ± 0.13
COc1ccc2oc3ccccc3c(=O)c2c1 | 1.075 ± 0.0071
CN(C)CCC=C1c2ccccc2CCc2ccccc21 | 0.958 ± 0.036
O=c1c(-c2ccc(O)cc2)coc2cc(O)cc(O)c12 | 1.09 ± 0.021
O=C(/C=C/c1ccccc1)c1ccc(O[C@@H]2O[C@H](CO)[C@@H](O)[C@H](O)[C@H]2O)cc1O | 0.947 ± 0.022
CCn1cc(C(=O)O)c(=O)c2cc(F)c(N3CCN(C)CC3)cc21 | 1 ± 0.04
CC(C)NCC(O)COc1ccc(CC(N)=O)cc1 (stereo not drawn) | 1.07 ± 0.057
CNCc1ccccc1 | 1.03 ± 0.014
COC(=O)C[C@H]1C(C)(C)[C@@H](O)[C@@H]2CC3=C4CC(O)O[C@@H](c5ccoc5)[C@]4(C)CCC3[C@@]1(C)C2=O (stereo partly drawn) [3,16-DIDEOXYMEXICANOLIDE-3beta-DIOL] | 1.1 ± 0.085
CN1CCN(CC/C=C2/c3ccccc3Sc3ccc(S(=O)(=O)N(C)C)cc32)CC1 | 1.07 ± 0.078

SMILES | cell viability
CCC(=O)O[C@H]1CC[C@H]2[C@@H]3CCc4cc(O)ccc4[C@H]3CC[C@]12C | 1.01 ± 0.023
O=c1c(-c2ccccc2)coc2cc(O)cc(O)c12 | 0.94 ± 0.11
COc1ccc([C@H]2Oc3cc(OC)cc(OC)c3C[C@H]2O)cc1 | 1 ± 0.029
CCC(=O)NCC[C@@H]1CCc2ccc3c(c21)CCO3 | 1.04 ± 0.021
CCOc1ccc2c(c1)C(C)=CC(C)(C)N2 | 1 ± 0.071
COc1cc(Cc2cnc(N)nc2N)cc(OC)c1OC | 0.988 ± 0.013
CO[C@H]1C[C@@H]2CC[C@@H](C)[C@@](O)(O2)C(=O)C(=O)N2CCCC[C@H]2C(=O)O[C@H]([C@H](C)C[C@@H]2CC[C@@H](O)[C@H](OC)C2)CC(=O)[C@H](C)/C=C(\C)[C@@H](O)[C@@H](OC)C(=O)[C@H](C)C[C@H](C)/C=C/C=C/C=C/1C | 1.18 ± 0.028
NCCc1ccc(O)c(O)c1 | 0.922 and 1
COC(=O)C[C@H]1C(C)(C)[C@@H](OC(C)=O)[C@@H]2CC3=C4CC(=O)O[C@@H](c5ccoc5)[C@]4(C)CC[C@@H]3[C@@]1(C)C2=O | 0.9945 ± 0.0078
C[C@@H]1CC(=O)O[C@H](C)Cc2cc(O)cc(O)c2C(=O)O[C@H](C)CC(=O)O[C@H](C)Cc2cc(O)cc(O)c2C(=O)O[C@H](C)CC(=O)O1 | 0.982 ± 0.0014
COC(=O)[C@H]1[C@H]2C[C@H]3c4[nH]c5cc(OC)ccc5c4CCN3C[C@H]2C[C@@H](OC(=O)c2cc(OC)c(OC)c(OC)c2)[C@@H]1OC | 0.96 ± 0.057
COCCCOc1cc(C[C@@H](C[C@H](NC(=O)OC(C)(C)C)[C@@H]2C[C@@H](C(C)C)C(=O)O2)C(C)C)ccc1OC [Borrelidin derivative (C30H49NO7)] | 1.01 ± 0.072
CC[N+](CC)(CC)CCOc1cccc(OCC[N+](CC)(CC)CC)c1OCC[N+](CC)(CC)CC | 0.9365 ± 0.0021
Cc1ccc(Cl)c(Nc2ccccc2C(=O)O)c1Cl | 1.04 ± 0.067
CC=CC1=C(C(=O)O)N2C(=O)[C@@H](NC(=O)[C@H](N)c3ccc(O)cc3)[C@H]2SC1 | 0.992 ± 0.012
COc1ccc(-c2oc3ccccc3c(=O)c2O)cc1OC | 0.969 ± 0.087
C/C=C1\[C@H]2C=C(C)C[C@]1(N)c1ccc(=O)[nH]c1C2 | 0.965 ± 0.064
CC1=C(/C=C/C(C)=C/C=C/C(C)=C/C=C/C=C(C)/C=C/C=C(C)/C=C/C2=C(C)C(=O)CCC2(C)C)C(C)(C)CCC1=O [CANTHAXANTHIN (euglenanone)] | 1 ± 0.021
CC(=O)c1oc2c(C)c3oc(=O)cc(C)c3cc2c1C [2-Acetyl-3,5,9-trimethylfuro[3,2-g]-chromen-7-one (VFT-04)] | 1.02 ± 0.11

What follows are molecules tested on HCT116 in the same assay as above. Details: 5 µM; treatment time 24 h; reporter: TCF4/Wnt.
Procedure, shortened: as §1

SMILES | cell viability
O=c1[nH]cnc2nc[nH]c12 | 1.04
O=C(Nc1ccccc1)Nc1ccccc1 | 0.996 ± 0.048
COc1ccc2c(c1)c(CC(=O)O)c(C)n2C(=O)c1ccc(Cl)cc1 | 0.785 ± 0.33
CC(=O)O[C@@H]1CC2C(C)(C)C(=O)C3OC3[C@]2(C)C2CC[C@@]3(C)[C@H](c4ccoc4)OC(=O)C4OC43[C@@]21C (stereo partly drawn) | 1.1 ± 0.085
CC(=O)Oc1c(-c2ccccc2)oc2c(CC=C(C)C)c3c(c(OC(C)=O)c2c1=O)C=CC(C)(C)O3 | 1.11 ± 0.11
CCCC(=O)O[C@]1(C(=O)CO)CC[C@H]2[C@@H]3CCC4=CC(=O)CC[C@]4(C)[C@H]3[C@@H](O)C[C@@]21C | 0.958 ± 0.16
NC(=O)c1cccnc1 | 1.01 ± 0.025
CCOC(N)=O | 1.04 ± 0.16
CCCc1ncc(C[n+]2ccccc2C)c(N)n1 | 0.935 ± 0.059
COc1c(O)cc(O)cc1O | 0.694 ± 0.33
COc1ccc2ccc(=O)oc2c1CC=C(C)C | 1.01 ± 0.026
COc1ccc2oc3ccccc3c(=O)c2c1 | 1.05 ± 0.078
CN(C)CCC=C1c2ccccc2CCc2ccccc21 | 0.997 ± 0.047
O=c1c(-c2ccc(O)cc2)coc2cc(O)cc(O)c12 | 1.03 ± 0.05
O=C(/C=C/c1ccccc1)c1ccc(O[C@@H]2O[C@H](CO)[C@@H](O)[C@H](O)[C@H]2O)cc1O | 0.83 ± 0.04
CCn1cc(C(=O)O)c(=O)c2cc(F)c(N3CCN(C)CC3)cc21 | 1.015 ± 0.0071
CC(C)NCC(O)COc1ccc(CC(N)=O)cc1 (stereo not drawn) | 0.932 ± 0.016
CNCc1ccccc1 | 1.125 ± 0.0071
COC(=O)C[C@H]1C(C)(C)[C@@H](O)[C@@H]2CC3=C4CC(O)O[C@@H](c5ccoc5)[C@]4(C)CCC3[C@@]1(C)C2=O (stereo partly drawn) [3,16-DIDEOXYMEXICANOLIDE-3beta-DIOL] | 1.04 ± 0.042
CN1CCN(CC/C=C2/c3ccccc3Sc3ccc(S(=O)(=O)N(C)C)cc32)CC1 | 1.16 ± 0.042

SMILES | cell viability
CCC(=O)O[C@H]1CC[C@H]2[C@@H]3CCc4cc(O)ccc4[C@H]3CC[C@]12C | 1 ± 0.16
O=c1c(-c2ccccc2)coc2cc(O)cc(O)c12 | 0.883 ± 0.027
COc1ccc([C@H]2Oc3cc(OC)cc(OC)c3C[C@H]2O)cc1 | 0.941 ± 0.098
CCC(=O)NCC[C@@H]1CCc2ccc3c(c21)CCO3 | 1.15 ± 0.092
CCOc1ccc2c(c1)C(C)=CC(C)(C)N2 | 0.91 ± 0.09
COc1cc(Cc2cnc(N)nc2N)cc(OC)c1OC | 1 ± 0.15
CO[C@H]1C[C@@H]2CC[C@@H](C)[C@@](O)(O2)C(=O)C(=O)N2CCCC[C@H]2C(=O)O[C@H]([C@H](C)C[C@@H]2CC[C@@H](O)[C@H](OC)C2)CC(=O)[C@H](C)/C=C(\C)[C@@H](O)[C@@H](OC)C(=O)[C@H](C)C[C@H](C)/C=C/C=C/C=C/1C | 0.976 ± 0.049
NCCc1ccc(O)c(O)c1 | 1.05 and 1.1
COC(=O)C[C@H]1C(C)(C)[C@@H](OC(C)=O)[C@@H]2CC3=C4CC(=O)O[C@@H](c5ccoc5)[C@]4(C)CC[C@@H]3[C@@]1(C)C2=O | 1.045 ± 0.0071
C[C@@H]1CC(=O)O[C@H](C)Cc2cc(O)cc(O)c2C(=O)O[C@H](C)CC(=O)O[C@H](C)Cc2cc(O)cc(O)c2C(=O)O[C@H](C)CC(=O)O1 | 0.997 ± 0.047
COC(=O)[C@H]1[C@H]2C[C@H]3c4[nH]c5cc(OC)ccc5c4CCN3C[C@H]2C[C@@H](OC(=O)c2cc(OC)c(OC)c(OC)c2)[C@@H]1OC | 1 ± 0.11
COCCCOc1cc(C[C@@H](C[C@H](NC(=O)OC(C)(C)C)[C@@H]2C[C@@H](C(C)C)C(=O)O2)C(C)C)ccc1OC [Borrelidin derivative (C30H49NO7)] | 0.995 ± 0.036
CC[N+](CC)(CC)CCOc1cccc(OCC[N+](CC)(CC)CC)c1OCC[N+](CC)(CC)CC | 0.972 ± 0.017
Cc1ccc(Cl)c(Nc2ccccc2C(=O)O)c1Cl | 1.06 ± 0.086
CC=CC1=C(C(=O)O)N2C(=O)[C@@H](NC(=O)[C@H](N)c3ccc(O)cc3)[C@H]2SC1 | 1.03 ± 0.06
COc1ccc(-c2oc3ccccc3c(=O)c2O)cc1OC | 0.912 ± 0.024
C/C=C1\[C@H]2C=C(C)C[C@]1(N)c1ccc(=O)[nH]c1C2 | 0.952 ± 0.016
CC1=C(/C=C/C(C)=C/C=C/C(C)=C/C=C/C=C(C)/C=C/C=C(C)/C=C/C2=C(C)C(=O)CCC2(C)C)C(C)(C)CCC1=O [CANTHAXANTHIN (euglenanone)] | 0.899 ± 0.067
CC(=O)c1oc2c(C)c3oc(=O)cc(C)c3cc2c1C [2-Acetyl-3,5,9-trimethylfuro[3,2-g]-chromen-7-one (VFT-04)] | 0.96 ± 0.05
